Compounds without any hit were thinned out: in the full panel of roughly 83,000, 20% have a hit.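 For each line, cells grew in 96-well plates with the test compound present at a single concentration for 48 hours.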 Values without a mark were called inactive. The source made the active and inactive calls.
The molecules below were run on NCI-H522 lung (assay: NCI-60 one-dose screen, 48 h (100 = growth as untreated, 0 = no growth, -100 = all killed)). Settings: 10 µM unless noted.
Experimental: Growth inhibition of the NCI-H522 human Non-Small Cell Lung tumor cell line is measured as a screen for anti-cancer activity. Cells are grown in 96 well plates and exposed to the test compound for 48 hours. Compounds are tested at a single concentration, which is 10^-5 M for most compounds. The reported endpoint is percent growth (GI% or GIPRCNT), where numbers from 0 - 100% represent growth inhibition, and numbers from -100% - 0 represent cell death. For example, a value of 40 represents 60% growth inhibition. A value of 0 means no net growth occurred over the course of the experiment. A value of -40 indicates 40% of cells at the beginning of the experiment died by the end of the experiment. A value of -100 means all cells are dead at the end of the experiment.
NCI-60 Human Tumor Cell Lines Screen was performed using the standard one-dose NCI protocol, which is described in more detail at https://dtp.cancer.gov/discovery_development/nci-60/default.htm.
Compounds with GIPRCNT values below 10 were considered active. Activity score was based on GIPRCNT using the following formula: […]
Score is 0 for GIPRCNT values of 100 or above, 50 for GIPRCNT values of 0, and 100 for GIPRCNT values of -100.

SMILES	growth
Cc1c(C)c2c(c(C)c1OC(=O)CCC(=O)[O-])CCC(C)(CCCCCCCCCCC[P+](c1ccccc1)(c1ccccc1)c1ccccc1)O2 (stereo not given)	-25.9% (active)
COC(=O)[C@H](C)NC(=O)[C@@H]1CCCN1C(=O)CNC(=O)[C@H](C)N	96.2%
CC1(C)CC[C@]2(CO)CC[C@]3(C)C(=CC[C@@H]4[C@@]5(C)CCNCC(C)(C)[C@@H]5CC[C@]43C)[C@@H]2C1	70.7%
CS(=O)(=O)Nc1cc(-c2ccc3ncnc(Nc4cccc(Cl)c4)c3c2)cnc1Cl	2.07% (active)
C=C1CC[C@@H]2[C@](C)(COC(C)=O)[C@H](OC(C)=O)CC[C@@]2(C)[C@@H]1CC(Nc1ccc(S(=O)(=O)Nc2nccc(C)n2)cc1)C1=CCOC1=O (stereo not given in full)	-50.6% (active)
COC(=O)c1c(C(=O)OC)c2ccc3c4ncccc4ccc3n2c1C(=O)c1ccc(C)cc1	68%
CCN1CCN(c2nc(NNC(=O)c3ccc(OC)cc3)nc(N3CCN(C(c4ccccc4)c4ccccc4)CC3)n2)CC1	85.3%
C#Cc1cccc(Nc2ncnc3ccc(-c4cnc(Cl)c(NS(C)(=O)=O)c4)cc23)c1	-22.8% (active)
C#CC(F)(F)[C@]1(O)CCC2C3CCC4=CC(=O)CCC4=C3[C@@H](c3ccc(N(C)C)cc3)C[C@@]21C (stereo not given in full)	64.7%
CC(C)(C)[C@H](OCc1cn([C@H]2C[C@@H](O)[C@@H](CO)O2)c(=O)[nH]c1=O)c1ccc(C#Cc2ccccc2)cc1[N+](=O)[O-]	45%
CN1CCN(Cc2ccc(NC(=O)c3cncc(C#Cc4c(N)ncc5ccccc45)c3)cc2C(F)(F)F)CC1	-83.9% (active)
Nc1ncnc2c1N=C(c1ccc([N+](=O)[O-])cc1)CC(c1ccc3c(c1)OCO3)N2 (stereo not given)	84.9%
O=C(/C=C/c1cccc([N+](=O)[O-])c1)c1ccc(Nc2nc(Nc3ccc(F)cc3)nc(Nc3ccc(Cl)cc3)n2)cc1	82.8%
[2H]C([2H])([2H])Oc1ccc(/C=C/C(=O)/C=C(/C=C/c2ccc(OC([2H])([2H])[2H])c(OC([2H])([2H])[2H])c2OC([2H])([2H])[2H])OB(F)F)c(OC([2H])([2H])[2H])c1OC([2H])([2H])[2H]	45.9%
O=C(/C=C/C12c3ccccc3C(c3ccccc31)C1C(=O)NC(=O)C12)c1cccs1 (stereo not given)	28%
O=c1ccc2nc(-c3ccccc3)nn(-c3ccccn3)c-2c1	-59.7% (active)
COc1ccc(-c2ccc(-c3ccc(C(=N)N)o3)o2)cc1	1.71% (active)
[2H]C([2H])([2H])Oc1ccc(/C=C/C(=O)/C=C(O)/C=C/c2ccc(OC([2H])([2H])[2H])c(OC([2H])([2H])[2H])c2)cc1OC([2H])([2H])[2H]	14.8%
COC(=O)c1c(C)nc(C)c2c1C(=O)C(Br)=C(NCCCCO)C2=O	71.1%
CCOC(=O)c1c(C)n2c(=O)cc(C)c3c(OC(C)=O)c(OC(C)=O)cc1c32	55.3%

SMILES	growth
Oc1ccc(Cc2ccc(O)c3ncccc23)c2cccnc12	-10.8% (active)
Cc1cc2c(c(C)n1)CN(C(=O)Nc1nc(-c3cncs3)ccc1N)C2	87.5%
COc1ccc(Nc2nc(Nc3cc(C)[nH]n3)c3cc(OC)c(OC)cc3n2)cc1	-39.1% [20 µM] (active)
CN1CCN(c2ccc(Nc3ncc4[nH]c(=O)n(Cc5ccccc5N)c4n3)cc2)CC1	77.1%
CCN1CCN(CCOc2ccc(CNc3ccc4nc(CCC5CCCCC5)[nH]c4c3)cc2)CC1	32%
C=C(C)[C@@H]1CC[C@]2(C#N)CC[C@]3(C)[C@H](CC[C@@H]4[C@@]5(C)CCCNC(C)(C)[C@@H]5CC[C@]43C)[C@@H]12	91.5%
COc1cccc2cc(N(C)c3nc(C)nc4c3CCC4)ccc12	-16.9% (active)
O=C(CN1C(=O)c2ccccc2S1(=O)=O)Nc1nc(-c2cc3ccccc3oc2=O)cs1	92.2%
O=S(=O)(Nc1ccc(Br)cc1)c1ccc(-c2cnc(C3CC3)o2)cc1	11%
CCC(C)C(N)C(=O)NC(CC(C)C)C(=O)N1CCCC1C(=O)NC(Cc1c[nH]c2ccccc12)C(=O)NC(CCCCN)C(=O)NC(Cc1c[nH]c2ccccc12)C(=O)N1CCCC1C(=O)NC(Cc1c[nH]c2ccccc12)C(=O)NC(Cc1c[nH]c2ccccc12)C(=O)N1CCCC1C(=O)NC(Cc1c[nH]c2ccccc12)C(=O)NC(CCCNC(=N)N)C(=O)NC(CCCNC(=N)N)C(N)=O (stereo not given)	97.7%
COc1cc(C)cc(-c2c(-c3cc(N4CC(O)C4)nc(-c4cccnc4)n3)cnn2C)c1	86.5%
CCOc1ccccc1NC(=O)CCC(=O)OC	81.9%
Cc1csc(Nc2nc(-c3cccc(Cl)c3)nc(C(Cl)(Cl)Cl)n2)n1	83.6%
O=C(OCC(O)(CO)C(=O)NC12CC3CC(CC(C3)C1)C2)c1ccc(Cl)cc1 (stereo not given)	88.2%
Cc1cc(=O)oc2cc(Oc3nc(-c4ccccc4)cn4c(-c5ccccc5)cnc34)ccc12	47.1%
Nc1n[nH]c2cccc(C#Cc3cccc(C(=O)Nc4ccc(Cl)c(C(F)(F)F)c4)c3)c12	30.9%
O=C(CSc1nnc(-c2ccc(Cl)c(Cl)c2)n1-c1ccccc1)Nc1ccc(C(=O)/C=C/c2ccc(Cl)cc2)cc1	64.7%
CCC(=C(c1ccc(OCCN(CC)CC)cc1)c1ccc(OCCN(CC)CC)cc1)c1ccc(Cl)cc1	-39.4% (active)
C#Cc1ccc(NC(=O)Cc2ccc(/C=C/C(=O)c3nccn3C)cc2)cc1	68.1%
O=c1c(/C=C/c2c(O)ccc3ccccc23)nnc2sc(-c3cccc([N+](=O)[O-])c3)nn12	86.3%

— PubChem BioAssay (NCI)
